Source: PubChem BioAssay AID1159580 (chemical genetic matrix, 2015)
Values joined by “and” are separate entries in the source; they are usually repeats but may differ in a detail not shown here. Equal values may be shown once. About 2,000 (36%) of roughly 5,500 compounds were called active. Not shown: some 18% with an inconclusive outcome. Rule as the data show it: active = normalized growth mostly below about 0.91 (no sharp cut-off); inconclusive = no clear call, values can overlap the other calls; inactive = mostly above about 0.92. Some of the results follow.

Assay: chemical genetic growth profiling, strain panel (AID 1159580);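 also: tested at 20 µM; growth read once vehicle control cultures reached saturation at 30 °C; 1 = growth at the plate median or of vehicle wells; lower values mean less growth of the strain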
Conditions: S. cerevisiae deletion strains, growth OD

Measured: normalized growth

CNC(C)C(O)c1ccccc1 (stereo not drawn)
inactive: locus YAL013W, strain DEP1, hits give low values 1 | locus YAL021C, strain ccr4, hits give low values 1.02 | locus YAL026C, strain drs2, hits give low values 0.997 | locus YAL030W, strain snc1, hits give low values 1.01 | locus YBL061C, strain skt5, hits give low values 1 | locus YBR009C, strain hhf1, hits give low values 0.993 | locus YBR021W, strain FUR4, hits give low values 1.01 | locus YBR023C, strain chs3, hits give low values 1.01 | locus YBR171W, strain sec66, hits give low values 1.02 | locus YBR229C, strain ROT2, hits give low values 1 | locus YBR231C, strain swc5, hits give low values 1.02 | locus YBR279W, strain paf1, hits give low values 1.01 | locus YCL011C, strain gbp2, hits give low values 1.01 | locus YCL016C, strain dcc1, hits give low values 1 | locus YCL029C, strain bik1, hits give low values 1.02 | locus YCL061C, strain MRC1, hits give low values 1.02 | locus YCL069W, strain vba3, hits give low values 1.02 | locus YCR088W, strain abp1, hits give low values 1.02 | locus YDL005C, strain med2, hits give low values 1.02 | locus YDL035C, strain GPR1, hits give low values 1.01 | locus YDL040C, strain nat1, hits give low values 1.01 | locus YDL074C, strain BRE1, hits give low values 1.02 | locus YDL101C, strain DUN1, hits give low values 1 | locus YDL134C, strain PPH21, hits give low values 1.01 | locus YDL185W, strain tfp1, hits give low values 1.01 | locus YDL192W, strain arf1, hits give low values 1.03 | locus YDR001C, strain nth1, hits give low values 1.01 | locus YDR069C, strain doa4, hits give low values 1.02 | locus YDR101C, strain arx1, hits give low values 1.03 | locus YDR137W, strain rgp1, hits give low values 1.03 | locus YDR150W, strain NUM1, hits give low values 1 | locus YDR159W, strain sac3, hits give low values 0.99 | locus YDR162C, strain NBP2, hits give low values 1 | locus YDR195W, strain ref2 0.995 | locus YDR297W, strain sur2, hits give low values 1.01 | locus YDR318W, strain mcm21, hits give low values 1.02 | locus YDR334W, strain swr1, hits give low values 1.02 | locus YDR335W, strain msn5, hits give low values 1.01 | locus YDR388W, hits give low values 1.02 | locus YDR392W, strain spt3, hits give low values 1 | locus YDR502C, strain sam2, hits give low values 1.02 | locus YEL003W, strain gim4, hits give low values 1.02 | locus YEL037C, strain rad23, hits give low values 1.01 | locus YEL061C, strain CIN8 (second series), hits give low values 1.02 | locus YEL061C, strain CIN8, hits give low values 1 | locus YER015W, strain faa2, hits give low values 1.02 | locus YER016W, strain bim1, hits give low values 1.01 | locus YER110C, hits give low values 1.04 | locus YER111C, strain swi4, hits give low values 1.01 | locus YER155C, strain BEM2 (second series), hits give low values 1.02 | locus YER155C, strain BEM2, hits give low values 1 | locus YER167W, strain BCK2, hits give low values 1 | locus YFR010W, strain ubp6, hits give low values 1.03 | locus YGL078C, strain dbp3, hits give low values 1.03 | locus YGL086W, strain mad1, hits give low values 1 | locus YGL167C, strain pmr1, hits give low values 1.02 | locus YGL173C, strain kem1, hits give low values 1.01 | locus YGL227W, strain vid30, hits give low values 1.01 | locus YGL240W, strain doc1, hits give low values 1.04 | locus YGL248W, strain PDE1, hits give low values 1.01 | locus YGL253W, strain hxk2, hits give low values 1.01 | locus YGR078C, strain PAC10, hits give low values 1.01 | locus YGR135W, strain pre9, hits give low values 1.03 | locus YGR252W, strain gcn5, hits give low values 1.01 | locus YHR013C, strain ard1, hits give low values 1.02 | locus YHR027C, strain rpn1, hits give low values 1.02 | locus YHR030C, strain SLT2, hits give low values 1 and 1.02 | locus YHR079C, strain IRE1 (second series), hits give low values 1.02 | locus YHR079C, strain IRE1, hits give low values 1.04 | locus YHR094C, strain hxt1, hits give low values 1.03 | locus YHR129C, strain ARP1, hits give low values 1 | locus YHR142W, strain chs7, hits give low values 1.02 | locus YHR200W, strain rpn10, hits give low values 1.02 | locus YIL066C, strain RNR3, hits give low values 1 | locus YIL073C, strain SPO22, hits give low values 1.06 | locus YIL125W, strain kgd1, hits give low values 1.02 | locus YIR030C, strain dcg1, hits give low values 1.02 | locus YJL092W, strain hpr5, hits give low values 1.01 | locus YJL095W, strain BCK1 (second series), hits give low values 1.01 | locus YJL095W, strain BCK1, hits give low values 0.99 and 0.983 | locus YJL115W, strain asf1, hits give low values 1.03 | locus YJL129C, strain trk1, hits give low values 1.03 | locus YJL134W, strain LCB3, hits give low values 1 | locus YJL154C, strain vps35, hits give low values 1.01 | locus YJL164C, strain tpk1, hits give low values 1.01 | locus YJL166W, strain qcr8, hits give low values 1.03 | locus YJL168C, strain set2, hits give low values 1.02 | locus YJL187C, strain SWE1 (second series), hits give low values 1
